High-throughput results: PubChem BioAssay, National Center for Advancing Translational Sciences (NCATS)
Hits are enriched below; roughly 2.4% of the tested compounds scored in any of these assays.
Pol kappa inh-1 = inhibitors of human DNA polymerase kappa. Q9UBT6. purified Pol kappa, fluorescent DNA synthesis assay, 10 min. Potency, µM (series often up to 107 µM), without a hit: at the top dose activity, negative = inhibition, hits mostly inhibitors. hit rate 0.53% among 400,000; also: % is scaled to controls: 0 for no effect and ±100 for the full control effect
Target sequence (Q9UBT6 whole entry, looked up): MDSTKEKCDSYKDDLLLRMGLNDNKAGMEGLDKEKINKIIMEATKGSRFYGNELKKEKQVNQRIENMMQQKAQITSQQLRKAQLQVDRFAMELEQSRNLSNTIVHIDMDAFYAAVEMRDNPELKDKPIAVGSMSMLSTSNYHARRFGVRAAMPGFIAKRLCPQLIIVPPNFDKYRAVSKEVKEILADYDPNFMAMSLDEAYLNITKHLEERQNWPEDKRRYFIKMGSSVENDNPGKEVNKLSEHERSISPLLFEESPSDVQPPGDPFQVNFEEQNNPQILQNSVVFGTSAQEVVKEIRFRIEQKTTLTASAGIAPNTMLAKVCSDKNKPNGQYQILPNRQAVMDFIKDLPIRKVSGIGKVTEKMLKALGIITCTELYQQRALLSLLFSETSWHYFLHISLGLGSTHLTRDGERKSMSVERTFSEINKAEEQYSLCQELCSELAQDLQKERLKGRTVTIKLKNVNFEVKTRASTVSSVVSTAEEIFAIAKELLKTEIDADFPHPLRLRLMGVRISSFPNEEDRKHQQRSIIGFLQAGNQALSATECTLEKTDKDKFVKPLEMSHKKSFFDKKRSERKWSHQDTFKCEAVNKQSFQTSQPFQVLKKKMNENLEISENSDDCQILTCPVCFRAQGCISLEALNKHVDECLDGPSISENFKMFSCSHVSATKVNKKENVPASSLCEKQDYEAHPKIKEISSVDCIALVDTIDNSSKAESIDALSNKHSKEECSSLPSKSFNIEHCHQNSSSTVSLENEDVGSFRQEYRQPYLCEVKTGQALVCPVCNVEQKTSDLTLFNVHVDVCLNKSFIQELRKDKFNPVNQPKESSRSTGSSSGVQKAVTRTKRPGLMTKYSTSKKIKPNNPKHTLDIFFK
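10 nM Pol kappa was preincubated with compounds for 15 min at room temperature. Reaction started with 50 nM (final) substrate. Fluorescence read kinetically at 0 and 10 min.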
POLI inh = DNA polymerase iota (human) inhibition | Q9UNA4 | Pol iota fluorescent replication assay, 10 min | Potency, µM (top dose mostly 115 µM), for the others: at the top dose activity, negative = inhibition, actives largely listed as inhibitors | hit rate 1% among 390,000 | AID 588590
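Pol iota at 10 nM preincubated 15 min with compounds at room temperature; reaction started with fluorescent substrate, 50 nM final. Fluorescence read kinetically at 0 and 10 min; buffer-only wells as negative control.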
Pol beta inh = blocks human DNA polymerase beta activity; P06746; Pol beta primer extension/strand displacement, fluorescence kinetic; Potency, µM (top dose mostly 114 µM), without a hit: top-dose activity change, negative = inhibition, hits mostly inhibitors; hit rate 1.3% among 340,000; AID 485314; also: % is scaled to controls: 0 for no effect and ±100 for the full control effect
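Homogeneous kinetic assay of primer extension and strand displacement by 10 nM Pol beta, preincubated 15 min at room temperature with compound before 50 nM substrate (final) was added. Read at 0 and 10 min; four-parameter Hill fit.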
L3MBTL1 block = inhibitors of human L3MBTL1; AlphaScreen L3MBTL1–H3K9me1 peptide binding; Q9Y468; hit rate 0.66% among 230,000; Potency, µM (titrated, usually from 57.1 µM), inactives show at the top dose activity, negative = inhibition, usual class: inhibitors; also: % is scaled to controls: 0 for no effect and ±100 for the full control effect; nearly all actives have a fitted effect of over 60% in size
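L3MBTL1 (50 nM) pre-complexed 30 min with biotinylated H3(1-15)K9me1 peptide (75 nM), then compounds added for 30 min at room temperature; AlphaScreen streptavidin donor/nickel chelate acceptor beads (10 ug/mL final) read after 30 min dark incubation.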
Pol eta inh-1 = DNA polymerase eta (human) inhibition; Q9Y253; recombinant Pol eta, fluorescent DNA replication assay; Potency, µM (series often up to 114 µM), inactives show at the top dose activity change, negative = inhibition, usual class: inhibitors; hit rate 1.2% among 390,000; AID 588591; also: % is scaled to controls: 0 for no effect and ±100 for the full control effect
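Pol eta at 10 nM preincubated with compounds 15 min at room temperature; reaction started with fluorescent substrate (50 nM final) and read kinetically at 0 and 10 min.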
TbPGK inh = validation of Trypanosoma brucei phosphoglycerate kinase inhibitors; shares compounds with Pol kappa inh-1; TbPGK coupled GAPDH assay, Kinase-Glo luminescence; Potency, µM (doses to about 57.5 µM), for the others: at the top dose activity change, negative = inhibition, actives largely listed as inhibitors; hit rate 79% among 500; also: % is scaled to controls: 0 for no effect and ±100 for the full control effect; nearly all actives have a fitted effect of over 65% in size
Pol iota confirm = Confirm cherry-picked inhibitors of human polymerase iota | Potency, µM, actives largely listed as inhibitors | AID 720496 | shares compounds with Pol kappa inh-1 | Pol iota primer extension, TAMRA/BHQ fluorescence | hit rate 77% among 1,500
Pol kappa inh-2 = confirmation of human DNA polymerase kappa inhibitors | purified Pol-kappa, fluorescent strand-displacement substrate | AID 720501 | Potency, µM, usual class: inhibitors | hit rate 76% among 920 | shares compounds with Pol eta inh-1
Pol eta inh-2 = confirmation of human DNA polymerase eta inhibitors; shares compounds with Pol eta inh-1; Pol eta primer extension, TAMRA/BHQ fluorescence, 10 min; Potency, µM, hits mostly inhibitors; hit rate 64% among 2,600; AID 720502
* = called active by the depositor; ? = inconclusive; nt = not tested or not shown; ! = not active in a repeat; [ ] = dose if it differs, or a comment. Calls follow the shape of the dose curve; as a rule, active = well fitted curve in the direction sought with a large enough effect; inconclusive = small, poorly fitted or top-dose-only effect, or another doubt; inactive = no such curve, though single readings can be large; an effect the other way counts as inactive or inconclusive. Potency is read from the fitted curve at half-maximal effect.

SMILES | Pol kappa inh-1 | POLI inh | Pol beta inh | L3MBTL1 block | Pol eta inh-1 | Pol iota confirm | Pol eta inh-2 | others
O=C(O)C1NCc2[nH]cnc2C1c1ccccc1 (configuration not stated) | nt | nt | nt | nt | nt | 60* | ?
COC(=O)c1ccc(N/N=C/c2cc([N+](=O)[O-])cc(OC)c2O)cc1 | -1% | 7% | ? | -15% | -11% | nt | nt
CCOc1ccc(CCNS(=O)(=O)c2c(C)nc3sc(C)cn3c2=O)cc1OCC | 2% | 32% | 2% | nt | -18% | nt | nt
O=C(CCCN1C(=O)/C(=C\c2ccco2)SC1=S)Nc1ccc(O)cc1C(=O)O | 22µM* | 8.9µM* | ? | nt | 4.5µM* | 34* | 27*
COc1ccccc1CNC(=O)COC(=O)c1cc(-c2ccco2)nc2ccccc12 | 22µM* | 7.1µM* | 5µM* | nt | 14µM* | 21* | 24* | Pol kappa inh-2=15*
CSc1ccc(/C=N/Nc2cccc(C(=O)O)c2)cc1 | 7.9µM* | 2.2µM* | 2µM* | 5µM* | 1.1µM* | 2.7* | 2.1*
CCOc1cc(/C=C2\C(=O)NN(c3ccccc3)C2=O)cc([N+](=O)[O-])c1O | 45µM* | 11µM* | 20µM* | nt | 16µM* | ? | 30*
CCCc1cc(=O)[nH]c2nnc(SCC(=O)Nc3nccs3)n12 | 0% | -26% | nt | 7% | -5% | nt | nt
CNC(=O)C1CCC(Cn2c(=O)c3sccc3n(CC(=O)N3CCC(C)CC3)c2=O)CC1 (configuration not stated) | 0% | 10% | -1% | nt | -2% | nt | nt | TbPGK inh=-17%
CCCSc1ccc([C@H]2N[C@@](CC(C)C)(C(=O)OC)[C@H]3C(=O)N(CC)C(=O)[C@@H]23)cc1 | -15% | 5% | nt | 3% | -15% | nt | nt
CCOC(=O)c1cnn(-c2nc(C)nc3sc4c(c23)CCC4)c1N | nt | nt | 10% | 4% | nt | nt | nt
O=C(CN1C(=O)N/C(=C\c2cccn2-c2cccc(C(=O)O)c2)C1=O)Nc1cccc(Cl)c1 | nt | nt | nt | nt | nt | nt | nt | Pol kappa inh-2=?
O=S(=O)(O)c1cc(O)c(N=Nc2ccc(O)cc2O)c2ccccc12 | 20µM* | nt | nt | nt | 10µM* | 19* | 38* | TbPGK inh=23µM*;Pol kappa inh-2=34*
C/C(N)=C(/C#N)C(=O)CSc1nc2ccccc2c(=O)n1Cc1ccc(F)cc1 | 79µM* | 11µM* | 7.9µM* | ? | 20µM* | 42* | 48* | Pol kappa inh-2=38*
O=C(Cc1cccs1)OCC(=O)c1ccco1 | 25µM* | ? | 14µM* | ? | 8.9µM* | 75* | 60*
CC1(C)CCCN(C(=O)c2coc(=O)c(Br)c2)C1 | 14µM* | 10µM* | 0.45µM* | 6.3µM* | 0.89µM* | nt | nt | TbPGK inh=0.82µM*
O=C1Nc2c(Cl)cc(Cl)cc2C1=O | ? | ? | nt | nt | ? | nt | ?
COC(=O)[C@H]1[C@H]2CC3c4[nH]c5ccccc5c4CCN3C[C@@H]2CC[C@@H]1O (some centres not stated) | -11%[19.4 µM] | nt | nt | nt | nt | nt | nt
Cc1ccc(/C=C2/C(=O)c3ccc(C(=O)O)cc3C2=O)o1 | 5µM* | ? | 25µM* | 1.6µM* | 4µM* | 24* | 8.5* | Pol kappa inh-2=11*
CC(=O)c1ccc(CCCCCCCCCC(=O)O)s1 | 7% | -15% | 10% | 7% | ? | nt | nt
O=C(CCN1C(=O)/C(=C\C=C\c2ccccc2)SC1=S)Nc1ccc(C(=O)O)cc1 | ? | ? | 20µM* | nt | 28µM* | 27* | 85*
CC(C)CCNC(=O)CCn1c(=O)c2cccn2c2cccnc21 | 6% | 14% | -2% | nt | -6% | nt | nt
COc1ccc(C(CC(=O)N2CCCCC2)c2c(OC)cc(OC)c3c(-c4ccccc4)cc(=O)oc23)cc1 (configuration not stated) | 50µM* | 71µM* | 25µM* | nt | 20µM* | 42* | ?
COc1ccc2c(C)nc(Nc3nc(C)c(C)c(=O)[nH]3)nc2c1 | 11% | 8% | 200% | -5% | ? | 53* | 76*
O=C(c1ccc2c3n(nc2c1)-c1ccc(Cl)cc1CO3)N1CCCCC1 | -4% | 17% | -1% | nt | -4% | nt | nt
SMILES | Pol kappa inh-1 | POLI inh | Pol beta inh | L3MBTL1 block | Pol eta inh-1 | Pol iota confirm | Pol eta inh-2 | others
CC1CCN(C(=O)Cn2cc(SCC(=O)NCc3ccccc3Cl)c3ccccc32)CC1 | -9% | 2% | 6% | nt | -5% | nt | nt
O=C(COC(=O)c1ccc([N+](=O)[O-])o1)NC1CCS(=O)(=O)C1 (configuration not stated) | -16% | 63µM* | 0% | -8% | 45µM* | ? | ?
COc1cccc2c(C)nc(Nc3nc(CSc4nnc(C)s4)cc(=O)[nH]3)nc12 | -8% | ? | -1% | 3%[11.4 µM] | -5% | ? | nt
Cc1nc2ccccn2c1C(=O)N/N=C/c1ccc([N+](=O)[O-])o1 | 50µM* | 11µM* | 32µM* | ? | 7.9µM* | 60* | 34*
O=C(O)c1ccc(NC2=C/C(=N/S(=O)(=O)c3cccs3)c3ccccc3C2=O)cc1 | nt | nt | nt | nt | 8.9µM* | 30* | 21*
CCc1ccc(S(=O)(=O)/N=C2\C=C(Nc3cccc(C(=O)O)c3)C(=O)c3ccccc32)cc1 | -24% | 1.1µM* | ? | nt | 22µM* | 75* | 60*
COc1ccc(OC)c(C2Nc3c(C)cc(C)cc3-c3cc(C)nn32)c1 (configuration not stated) | -12% | 3% | 4% | nt | -22% | nt | nt
Cc1cc(=O)c2c(o1)C(=O)c1occc1C2=O | 32µM* | 6.3µM* | nt | nt | 10µM* | 47* | 30* | Pol kappa inh-2=42*
O=c1cc(N2CCNCC2)nc2sc(-c3ccncc3)nn12 | nt | nt | nt | nt | nt | 27* | 76*
Cc1cc(=O)[nH]c2ccc([N+](=O)[O-])cc12 | -14% | 7% | nt | nt | nt | nt | nt
